The nature of assay [1]: NCI Yeast Anticancer Drug Screen. Data for the rad50 strain (AID 155).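 Further: 0% = growth of vehicle-only cultures of the same strain.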 Conditions: S. cerevisiae rad50 strain growth inhibition, stronger effect = higher value. The method, boiled down: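 Compounds were tested on a yeast strain with an engineered DNA damage repair alteration; the reported value is growth inhibition normalised to vehicle treatment.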
Assay [2] can be described thus: NCI Yeast Anticancer Drug Screen. Data for the mec2-1 strain (AID 157). Conditions: S. cerevisiae mec2-1 strain, stronger effect = higher value. The method, boiled down: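 Each compound was tested on mec2-1 yeast, a strain altered in DNA damage repair or cell cycle control. Growth inhibition is reported relative to vehicle.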
Assay [3] in a line: NCI Yeast Anticancer Drug Screen. Data for the sgs1 mgt1 strain (AID 161).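 Further: 0% = growth of cultures given vehicle only.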 Conditions: S. cerevisiae sgs1 mgt1 strain, stronger effect = higher value. The method, boiled down:
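Test agents were incubated with a DNA-repair-mutant yeast strain. Growth was then read and compared against vehicle-treated controls.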

Assay [4] is described as follows: NCI Yeast Anticancer Drug Screen. Data for the cln2 rad14 strain (AID 165).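 Further: 0% = growth equal to vehicle treated cultures.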 Conditions: S. cerevisiae cln2 rad14 strain, stronger effect = higher value. The method, boiled down:
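Test compounds were added to cln2 rad14 yeast cultures; inhibition of growth was then determined by comparison with vehicle treatment.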

Assay [5] is described as follows: NCI Yeast Anticancer Drug Screen. Data for the bub3 strain (AID 167). The settings on record: S. cerevisiae bub3 mutant strain, stronger effect = higher value. In outline:
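Growth of a checkpoint-deficient yeast mutant is measured after compound exposure. Values represent inhibition relative to vehicle.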

Assay [6] is described as follows: NCI Yeast Anticancer Drug Screen. Data for the mlh1 rad18 strain (AID 175). The settings on record: S. cerevisiae mlh1 rad18 strain growth inhibition, stronger effect = higher value. The method, boiled down:
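Inhibition values reflect reduced growth of mutant yeast versus vehicle-treated controls following compound exposure; the mutations affect DNA damage repair.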

[7] abbreviates: at 5.0 µM (retest, dose inferred, filed as 0.5).
The mark [8] stands for this setting: at 50.0 µM (retest, dose inferred, filed as 5.0).

“And” between values parts separate entries of the source, which are not always exact repeats. Identical values can stand only once. About 79,000 compounds went through this panel and 15% of them were active in at least one assay; those are over-represented in the sample as a whole. More than one record can exist for a structure, and the calls need not agree. The source made the active and inactive calls. No stated cut-off is given here; in the data, active means growth inhibition above about 70%; inactive means the rest.

On to `O=C(O)CCN1c2ccccc2Sc2ccccc21`, for which the growth inhibition in assay [1] (setting [7]) was 1% (inactive) and -19% (inactive); in assay [1] (setting [8]), 31% (inactive) and 27% (inactive); in assay [1] (at 50.0 µM), 35% (inactive) and 69.4% (inactive); in assay [2] (setting [7]), -22% (inactive) and -12% (inactive); in assay [2] (setting [8]), 40% (inactive) and 48% (inactive); in assay [2] (at 50.0 µM), 13.3% (inactive) and 52% (inactive). Moreover, the growth inhibition in assay [3] (setting [7]) was -5% (inactive) and -16% (inactive); in assay [3] (setting [8]) it was 46% (inactive) and 41% (inactive); in assay [3] (at 50.0 µM), 27.9% (inactive) and 69.6% (inactive); in assay [4] (setting [7]), -8% (inactive) and 13% (inactive); in assay [4] (setting [8]), 58% (inactive) and 52% (inactive); in assay [4] (at 50.0 µM), 84.3% (active) and 54.4% (inactive). Moreover, the growth inhibition was -15% (inactive) and -16% (inactive) in assay [5] (setting [7]); 51% (inactive) and 48% (inactive) in assay [5] (setting [8]); 64.9% (inactive) and 39.2% (inactive) in assay [5] (at 50.0 µM); -7% (inactive) and -39% (inactive) in assay [6] (setting [7]); 56% (inactive) and 35% (inactive) in assay [6] (setting [8]); 42.5% (inactive) and 54.9% (inactive) in assay [6] (at 50.0 µM).

For the compound `COC(=O)C1=COC(C)C2C[n+]3ccc4c([nH]c5ccccc54)c3CC12` (stereo not drawn), the growth inhibition in assay [1] (setting [7]) was 23% (inactive); in assay [1] (setting [8]), 25% (inactive); in assay [1] (at 50.0 µM) it was -11.6% (inactive) and 6.35% (inactive); in assay [2] (setting [7]) it was 22% (inactive); in assay [2] (setting [8]), 25% (inactive); in assay [2] (at 50.0 µM), -34% (inactive) and 31.9% (inactive). Moreover, the growth inhibition in assay [3] (setting [7]) was 17% (inactive); in assay [3] (setting [8]), 38% (inactive); in assay [3] (at 50.0 µM), -11.2% (inactive) and 17.6% (inactive); in assay [4] (setting [7]), 21% (inactive); in assay [4] (setting [8]) it was 30% (inactive); in assay [4] (at 50.0 µM), -8.3% (inactive) and -15.8% (inactive). Besides, the growth inhibition is 22% (inactive) in assay [5] (setting [7]); 35% (inactive) in assay [5] (setting [8]); -31.1% (inactive) and 38.2% (inactive) in assay [5] (at 50.0 µM); 23% (inactive) in assay [6] (setting [7]); 39% (inactive) in assay [6] (setting [8]); -18.1% (inactive) and 43.3% (inactive) in assay [6] (at 50.0 µM).

Turning to `CC1(C)CC(=O)C2=C(C1)OC1=C(CC(C)(C)CC1=O)C2c1ccccc1Cl` (stereo not drawn), the growth inhibition is 19% (inactive) in assay [1] (setting [7]); 16% (inactive) in assay [1] (setting [8]); -5.65% (inactive) in assay [1] (at 50.0 µM); 12% (inactive) in assay [2] (setting [7]); 13% (inactive) in assay [2] (setting [8]); -7.45% (inactive) in assay [2] (at 50.0 µM). Besides, the growth inhibition in assay [3] (setting [7]) is 8% (inactive); in assay [3] (setting [8]), 10% (inactive); in assay [3] (at 50.0 µM), -1.9% (inactive); in assay [4] (setting [7]), 37% (inactive); in assay [4] (setting [8]), 33% (inactive); in assay [4] (at 50.0 µM) it was 5.45% (inactive). Besides, the growth inhibition was -11% (inactive) in assay [5] (setting [7]); -10% (inactive) in assay [5] (setting [8]); 13.2% (inactive) in assay [5] (at 50.0 µM); 17% (inactive) in assay [6] (setting [7]); 17% (inactive) in assay [6] (setting [8]); -15.2% (inactive) in assay [6] (at 50.0 µM).

Regarding `c1ccc(CSC(SCc2ccccc2)(c2ccccc2)c2ccccc2)cc1`, the growth inhibition in assay [1] (setting [7]) was 30% (inactive); in assay [1] (setting [8]) it was 88% (active); in assay [1] (at 50.0 µM), 14.4% (inactive) and 72% (active); in assay [2] (setting [7]) it was 13% (inactive); in assay [2] (setting [8]) it was 93% (active); in assay [2] (at 50.0 µM) it was 5.7% (inactive) and 63.5% (inactive). Also, the growth inhibition is 2% (inactive) in assay [3] (setting [7]); 90% (active) in assay [3] (setting [8]); 14.8% (inactive) and 76.8% (active) in assay [3] (at 50.0 µM); 11% (inactive) in assay [4] (setting [7]); 87% (active) in assay [4] (setting [8]); 18.2% (inactive) and 65.3% (inactive) in assay [4] (at 50.0 µM). Also, the growth inhibition in assay [5] (setting [7]) is -16% (inactive); in assay [5] (setting [8]) it was 83% (active); in assay [5] (at 50.0 µM), 15.4% (inactive) and 74.8% (active); in assay [6] (setting [7]), 22% (inactive); in assay [6] (setting [8]), 92% (active); in assay [6] (at 50.0 µM), 13.7% (inactive) and 81.3% (active).

With `O=C(COc1ccc(Cl)cc1Cl)Nc1cccc(C(F)(F)F)c1`, the growth inhibition is -4% (inactive) in assay [1] (setting [7]); -3% (inactive) in assay [1] (setting [8]); -4.5% (inactive) in assay [1] (at 50.0 µM); -18% (inactive) in assay [2] (setting [7]); -25% (inactive) in assay [2] (setting [8]); 7.95% (inactive) in assay [2] (at 50.0 µM). Moreover, the growth inhibition in assay [3] (setting [7]) is -3% (inactive); in assay [3] (setting [8]) it was -2% (inactive); in assay [3] (at 50.0 µM), 9.65% (inactive); in assay [4] (setting [7]), -3% (inactive); in assay [4] (setting [8]), -13% (inactive); in assay [4] (at 50.0 µM) it was 41.9% (inactive). Moreover, the growth inhibition in assay [5] (setting [7]) is 12% (inactive); in assay [5] (setting [8]), 0% (inactive); in assay [5] (at 50.0 µM), 1% (inactive); in assay [6] (setting [7]), 1% (inactive); in assay [6] (setting [8]) it was 10% (inactive); in assay [6] (at 50.0 µM), -0.4% (inactive).

Consider `CC(=O)OC1OC(=O)C(C)(C(C)=O)C1C` (stereo not drawn), for which the growth inhibition in assay [1] (setting [7]) was 19% (inactive); in assay [1] (setting [8]), 95% (active); in assay [1] (at 50.0 µM) it was 89.9% (active); in assay [2] (setting [7]), 10% (inactive); in assay [2] (setting [8]) it was 96% (active); in assay [2] (at 50.0 µM), 89.6% (active). The growth inhibition in assay [3] (setting [7]) was 25% (inactive); in assay [3] (setting [8]), 93% (active); in assay [3] (at 50.0 µM), 89.9% (active); in assay [4] (setting [7]), 27% (inactive); in assay [4] (setting [8]), 81% (active); in assay [4] (at 50.0 µM), 83.2% (active). Moreover, the growth inhibition in assay [5] (setting [7]) is 23% (inactive); in assay [5] (setting [8]), 93% (active); in assay [5] (at 50.0 µM) it was 89.2% (active); in assay [6] (setting [7]), 22% (inactive); in assay [6] (setting [8]), 96% (active); in assay [6] (at 50.0 µM), 89.6% (active).

The values are drawn from PubChem BioAssay (NCI).
